Experimental findings from PubChem BioAssay are described below.

The nature of test [1]: compounds binding Alexa647 anti-His antibody – biochemical, small-molecule microarray, 635 nm fluorescence, artefact control for SMM control protein annotation, primary screen (AID 1128).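 Further: score merges feature fluorescence with signal-to-noise for each printed compound spot.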 The note with it: higher = more signal.
In test [2] the test system is Human papillomavirus type 1a E7 protein (residues 1-88). Description: HPV1a E7 small-molecule binders, primary screen, biochemical, small-molecule microarray, residues 1-88, 635 nm (AID 1129). The note with it: small-molecule microarray binding, fluorescence 635 nm; higher = more signal.
For test [3], the target named is Focal adhesion kinase 1 (Homo sapiens) (UniProt Q05397). In words: PTK2 protein binding on printed compound slides – biochemical, small-molecule microarray, 635/667 nm fluorescence, BSA, DTT, primary screen (AID 1130).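 Further: composite of spot emission at 667 nm and signal to noise over triplicate slides.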 The note with it: 635 nm fluorescence, higher = more signal.
For test [4], the system named is Fibrinogen (Alexa647-labelled). Description: Alexa647-fibrinogen binding to printed small molecules – biochemical, small-molecule microarray, 635/667 nm fluorescence, artefact control for SMM control-protein annotation, profiling panel (AID 1131).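 Further: z-score merges 667 nm fluorescence with per-spot signal-to-noise over triplicate slides.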 The settings on record: fibrinogen-A647 binding fluorescence, higher = more signal.
Test [5] concerns the target Follistatin (Homo sapiens) (UniProt P19883). In words: FST protein binding to printed compounds – biochemical, small-molecule microarray, 635/667 nm fluorescence, primary screen (AID 1132). The settings on record: 635 nm fluorescence, higher = more signal.
The target of test [6] is Fibroblast growth factor 2 (Homo sapiens) (UniProt P09038). In words: basic fibroblast growth factor binding to printed compounds – biochemical, small-molecule microarray, 635/667 nm fluorescence, primary screen (AID 1133). The note with it: FGF2, fluorescence 635/667, higher = more signal.
Test [7] in a line: JC-1 mitochondrial potential readout, lung cancer cells – cell-based, A549, JC-1 fluorescence, basal, 24 h, 100 nL, profiling panel (AID 1138).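 Further: A549 lung adenocarcinoma cells under basal conditions with no added stimulus; test concentration not given here.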 The note with it: higher = more signal.
The next test has as its system Lefty1. Description: Lefty1 protein binding to printed compounds – biochemical, small-molecule microarray, 635/667 nm fluorescence, primary screen (AID 1139). The settings on record: fluorescence 635/667, higher = more signal.
Test [8] deals with wheat germ agglutinin (Triticum aestivum), Alexa647-labelled. In words: Alexa647-WGA lectin binding to printed small molecules – biochemical, small-molecule microarray, 635/667 nm fluorescence, artefact control for SMM control-protein annotation, profiling panel (AID 1140).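 Further: score merges 667 nm feature emission with signal to noise over triplicate slides.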 The note with it: WGA-A647 binding, 635 nm fluorescence, higher = more signal.
For test [9], the target named is Luciferin 4-monooxygenase (Photinus pyralis) (UniProt P08659). In words: inhibition of purified Photinus pyralis luciferase – biochemical, luminescence, purified enzyme, 2006 set, primary screen (AID 1141).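 Further: cell-free assay with purified firefly luciferase at 100 ng per well in PBS; test concentration not given here.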 The note with it: purified firefly luciferase, SteadyGlo luminescence, 30 min; higher = more signal, called active from +8 up or from −8 down.
In test [10] the test system is Wnt5a (protein binding on small-molecule microarray). Description: small molecules binding Wnt5a protein – biophysical, small-molecule microarray, 635/667 nm fluorescence, primary screen (AID 1142).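 Further: fluorescence read at 667 nm with signal to noise per printed feature.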 The note with it: 635 nm fluorescence, higher = more signal.
Test [11] in a line: ATP-based viability of Huh7 replicon cells – cell-based, CellTiter-Glo luminescence, basal, 48 h, cytotoxicity control for HCV replication inhibitor project, primary screen (AID 1143).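 Further: Huh7 hepatoma cells carrying a hepatitis C replication reporter with no stimulus; test concentration not given here.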 The note with it: higher = more signal, called active from +8 up or from −8 down. A general note: A replicon is a self-replicating genome or part of one, used to study replication in cells.
A short description of test [12]: Pseudomonas biofilm growth suppression – PAO1 strain, BacTiter-Glo luminescence, LB-PBS, primary screen (AID 1144). The settings on record: P. aeruginosa PAO1 biofilm, 12 h, higher = more signal.
Test [13] is described as follows: basal CRE-LacZ reporter activity in PC12 – cell-based, unstimulated, primary screen (AID 1145). The note with it: no forskolin, luminescence, 4.5 h, higher = more signal, called active from +8 up or from −8 down.
Test [14] in a line: forskolin-driven CRE-LacZ activity in PC12 – cell-based, CRE-LacZ reporter, forskolin-stimulated, primary screen (AID 1146).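 Further: PC12 cells with 6xCRE LacZ reporter stimulated by forskolin 10 µM; beta-galactosidase reporter signal reflecting CREB driven transcription.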 The settings on record: luminescence, 4.5 h, higher = more signal, called active from +8 up or from −8 down.
Test [15] addresses Streptavidin (Streptomyces avidinii) (UniProt P22629). In words: compounds binding control protein streptavidin – biophysical, small-molecule microarray, 635/667 nm fluorescence, artefact control for SMM compound annotation, primary screen (AID 1147).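 Further: signal reflects streptavidin binding to arrayed compounds as a control protein.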 The settings on record: higher = more signal.
A short description of test [16]: probe aInhba binding on compound microarray – biochemical, small-molecule microarray, 635/667 nm fluorescence, primary screen (AID 1148).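 Further: score merges 667nm spot fluorescence with signal-to-noise for antibody binding to printed compounds.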 The note with it: higher = more signal.
For test [17], the target named is Torsin-1A (Homo sapiens) (UniProt O14656). In words: TOR1A wild-type binding on microarray – cell lysate, small-molecule microarray, lysate, 635/667 nm, primary screen (AID 1149). The note with it: COS7 hTOR1A-WT lysate, 635 nm fluorescence, higher = more signal.
The target is the same in test [18]. Description: torsin A mutant lysate binding on microarrays – cell lysate, small-molecule microarray, COS7 lysate, 635/667 nm fluorescence, primary screen (AID 1150).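 Further: score pools 667 nm emission and signal to noise measuring lysate protein binding.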 The note with it: COS7 hTOR1A mutant lysate, 635 nm fluorescence, higher = more signal.
For test [19], the system named is Sonic hedgehog protein (Shh). Description: Sonic hedgehog microarray binding compounds – biochemical, small-molecule microarray, 635/667 nm fluorescence, primary screen (AID 1151).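 Further: Shh protein binding to compounds spotted on small-molecule microarray slides; score combines spot fluorescence intensity with signal-to-noise across triplicate slides.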 The settings on record: 635 nm fluorescence, higher = more signal.

Where “and” joins values, the source holds several entries; their conditions need not be identical. Equal values may be shown once. Calls of active or inactive are those of the source. Unless noted, how the calls were made is not given here.

Chain of Torsin-1A (Homo sapiens) (O14656 whole entry, looked up): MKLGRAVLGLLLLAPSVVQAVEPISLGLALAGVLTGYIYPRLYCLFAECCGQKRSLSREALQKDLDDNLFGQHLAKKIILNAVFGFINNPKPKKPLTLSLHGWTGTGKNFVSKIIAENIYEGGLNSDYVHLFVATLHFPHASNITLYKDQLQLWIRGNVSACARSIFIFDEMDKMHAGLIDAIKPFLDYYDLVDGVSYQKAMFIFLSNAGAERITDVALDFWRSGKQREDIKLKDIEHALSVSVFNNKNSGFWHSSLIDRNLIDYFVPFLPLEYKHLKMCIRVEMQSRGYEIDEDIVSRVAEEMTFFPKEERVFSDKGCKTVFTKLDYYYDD
Chain of Focal adhesion kinase 1 (Homo sapiens) (Q05397 whole entry, looked up): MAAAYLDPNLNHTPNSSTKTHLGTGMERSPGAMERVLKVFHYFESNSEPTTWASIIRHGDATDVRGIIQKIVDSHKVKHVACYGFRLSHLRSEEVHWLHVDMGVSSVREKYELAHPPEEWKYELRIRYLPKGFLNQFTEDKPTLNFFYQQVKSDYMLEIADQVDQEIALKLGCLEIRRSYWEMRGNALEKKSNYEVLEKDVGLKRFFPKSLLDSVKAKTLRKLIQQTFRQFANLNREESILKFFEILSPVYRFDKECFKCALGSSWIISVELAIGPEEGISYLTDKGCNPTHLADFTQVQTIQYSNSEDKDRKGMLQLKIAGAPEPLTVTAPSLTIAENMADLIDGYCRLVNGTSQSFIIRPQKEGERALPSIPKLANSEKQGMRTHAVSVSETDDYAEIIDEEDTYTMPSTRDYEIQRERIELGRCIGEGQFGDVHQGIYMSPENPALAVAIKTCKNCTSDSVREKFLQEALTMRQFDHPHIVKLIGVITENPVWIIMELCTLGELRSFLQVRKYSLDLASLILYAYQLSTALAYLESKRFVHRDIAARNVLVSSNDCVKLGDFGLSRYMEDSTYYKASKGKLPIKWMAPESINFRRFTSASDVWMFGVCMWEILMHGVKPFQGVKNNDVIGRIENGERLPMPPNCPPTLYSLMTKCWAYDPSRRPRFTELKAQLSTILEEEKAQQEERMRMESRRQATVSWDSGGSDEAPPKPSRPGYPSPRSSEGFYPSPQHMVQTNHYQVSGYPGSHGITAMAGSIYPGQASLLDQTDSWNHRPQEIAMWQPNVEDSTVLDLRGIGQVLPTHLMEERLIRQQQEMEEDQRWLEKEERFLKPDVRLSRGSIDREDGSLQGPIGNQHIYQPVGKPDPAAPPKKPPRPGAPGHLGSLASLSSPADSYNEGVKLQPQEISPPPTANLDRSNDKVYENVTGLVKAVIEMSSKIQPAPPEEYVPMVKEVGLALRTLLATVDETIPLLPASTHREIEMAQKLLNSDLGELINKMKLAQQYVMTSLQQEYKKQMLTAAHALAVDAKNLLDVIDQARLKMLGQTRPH
Chain of Luciferin 4-monooxygenase (Photinus pyralis) (P08659 whole entry, looked up): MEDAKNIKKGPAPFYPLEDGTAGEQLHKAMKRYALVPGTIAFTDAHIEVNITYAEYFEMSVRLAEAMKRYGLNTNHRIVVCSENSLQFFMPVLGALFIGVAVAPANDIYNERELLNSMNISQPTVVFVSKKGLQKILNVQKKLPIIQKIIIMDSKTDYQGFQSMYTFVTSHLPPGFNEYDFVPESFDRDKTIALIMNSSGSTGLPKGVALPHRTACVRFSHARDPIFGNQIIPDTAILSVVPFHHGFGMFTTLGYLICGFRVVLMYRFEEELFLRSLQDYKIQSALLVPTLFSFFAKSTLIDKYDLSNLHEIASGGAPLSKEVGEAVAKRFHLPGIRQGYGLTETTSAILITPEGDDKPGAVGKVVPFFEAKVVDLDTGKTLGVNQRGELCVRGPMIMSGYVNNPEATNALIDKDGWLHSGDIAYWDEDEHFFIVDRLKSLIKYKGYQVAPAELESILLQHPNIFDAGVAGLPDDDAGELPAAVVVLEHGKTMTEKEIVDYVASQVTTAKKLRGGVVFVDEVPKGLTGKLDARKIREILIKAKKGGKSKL
Chain of Follistatin (Homo sapiens) (P19883 whole entry, looked up): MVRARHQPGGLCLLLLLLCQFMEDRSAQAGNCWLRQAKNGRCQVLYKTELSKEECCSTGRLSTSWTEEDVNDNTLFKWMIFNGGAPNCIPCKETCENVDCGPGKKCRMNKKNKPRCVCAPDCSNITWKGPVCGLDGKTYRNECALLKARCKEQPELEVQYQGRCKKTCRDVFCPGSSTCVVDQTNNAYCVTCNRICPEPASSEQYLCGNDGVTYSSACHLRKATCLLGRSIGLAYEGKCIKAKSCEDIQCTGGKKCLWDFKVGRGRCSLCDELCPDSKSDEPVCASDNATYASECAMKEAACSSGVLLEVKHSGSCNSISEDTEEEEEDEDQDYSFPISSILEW
Chain of Fibroblast growth factor 2 (Homo sapiens) (P09038 whole entry, looked up): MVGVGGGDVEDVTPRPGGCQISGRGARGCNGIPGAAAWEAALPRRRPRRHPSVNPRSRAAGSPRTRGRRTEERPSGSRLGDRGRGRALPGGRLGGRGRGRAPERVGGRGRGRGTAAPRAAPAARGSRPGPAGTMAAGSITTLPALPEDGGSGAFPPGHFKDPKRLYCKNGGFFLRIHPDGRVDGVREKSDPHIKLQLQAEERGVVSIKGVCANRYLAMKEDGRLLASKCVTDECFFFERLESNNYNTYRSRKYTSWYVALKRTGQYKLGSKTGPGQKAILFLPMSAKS
Chain of Streptavidin (Streptomyces avidinii) (P22629 whole entry, looked up): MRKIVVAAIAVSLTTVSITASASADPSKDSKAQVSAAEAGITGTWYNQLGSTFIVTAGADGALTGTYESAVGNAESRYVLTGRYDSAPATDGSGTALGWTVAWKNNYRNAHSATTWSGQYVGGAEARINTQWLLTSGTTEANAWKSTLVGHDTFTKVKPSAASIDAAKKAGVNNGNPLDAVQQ

In the case of `CCOC(=O)[C@@H]1CC2O[C@]23C[C@@H]1C(=O)N1CCC[C@@H]1[C@H]3O[Si](C)(C)C(C)(C)C` (stereo not given in full), the composite z-score was -0.423 and -0.146 in test [1]; -0.853 and 0.0436 in test [2]; 0.623 and 0.0915 in test [3]; -0.607 and -0.0382 in [4]; -0.568 and 0.342 in test [5]; 0.0471 and 1.14 in test [6]. The composite z-score with Lefty1 was -0.0485 and 0.69; in [8] it was -0.616 and -0.276; in test [10], 0.187 and -0.0017; in [15], -0.468 and -0.0735; in test [16], -0.105 and 0.651; with Torsin-1A (Homo sapiens) [17] it was -0.36 and -0.384. In addition, the composite z-score with Torsin-1A (Homo sapiens) [18] is -0.855 and -0.032; in [19] it was 0.361 and 1.05. The z-score in test [7] is -0.944 and -0.261; in [9], 0.316 (inactive) and 0.32 (inactive); in test [11] it was -1.17 (inactive) and 0.553 (inactive); in test [12] it was -0.377 (inactive) and 0.487 (inactive); in [13] it was -1.23 (inactive) and -0.414 (inactive); in test [14] it was -0.217 (inactive) and 1.42 (inactive).
Take `C[C@@H]1CN2[C@@H](CC[C@@H](C)[C@@H]2c2ccc(Br)cc2)C(=O)O1`: the composite z-score in test [1] was 0.513 and -0.557; in [2], -1.13 and 0.142; in [3] it was -0.0732 and 0.591; in [4] it was -0.459 and -0.964; in [5] it was -0.138 and 0.0634; in test [6] it was 0.0798 and 0.44. Further, the composite z-score was -0.0013 and 0.133 in the test with Lefty1; -0.556 and 0.125 in [8]; -0.174 and -0.0451 in test [10]; -0.404 and -0.145 in test [15]; -0.193 and 0.0506 in test [16]; -0.467 and 0.111 with Torsin-1A (Homo sapiens) [17]. Also, the composite z-score with Torsin-1A (Homo sapiens) [18] was 0.0914 and 0.0837; in [19] it was 0.486 and 0.218. In addition, the z-score is 1.14 and 1.07 in [7]; -0.678 (inactive) and -1.36 (inactive) in test [9]; 0.482 (inactive) and -0.656 (inactive) in test [11]; 0.259 (inactive) and -1.1 (inactive) in test [12]; 0.74 (inactive) and 2 (inactive) in test [13]; 0.667 (inactive) and 0.0918 (inactive) in test [14].
For `CCC[C@@H]1C[C@@]1(CCC)[C@@H](NC(=O)c1ccc(-c2ccccc2)cc1)c1cccc(Cl)c1`, the composite z-score in [1] is -0.844 and 1.8; in test [2] it was -0.817 and 0.53; in test [3] it was 0.589 and 0.541; in test [4], -0.427 and 0.367; in [5], -0.0957 and 0.115; in test [6], -0.817 and -0.244. In addition, the composite z-score was -0.16 and -0.268 in the test on Lefty1; -0.463 and 0.469 in test [8]; 0.585 and -0.0434 in test [10]; -0.475 and 0.378 in [15]; 1.13 and -0.0011 in test [16]; 0.286 and -0.411 with Torsin-1A (Homo sapiens) [17]. Also, the composite z-score with Torsin-1A (Homo sapiens) [18] is 0.322 and 0.104; in test [19], -0.032 and -0.684. The z-score in [7] was 0.122 and 1.45; in test [9] it was 1.01 (inactive) and 1.76 (inactive); in test [11] it was -2.34 (inactive) and -1.18 (inactive); in [12] it was -0.439 (inactive) and -0.623 (inactive); in test [13] it was 0.394 (inactive) and -0.568 (inactive); in test [14] it was 0.0069 (inactive) and -0.151 (inactive).
Consider `C=CCN(C(=O)C(c1cccs1)N(C(=O)/C=C\C(=O)O)c1c(Cl)cccc1CO)C(C)(C)C` (stereo not given), for which the composite z-score in test [1] is 0.28 and -0.668; in [2], -1.4 and -1.02; in test [3] it was -0.513 and -0.619; in test [4] it was -2.69 and -1.15; in [5], -1.48 and -1.81; in [6] it was -2.01 and -2.33. The composite z-score in the test on Lefty1 was -1.96 and -2.54; in [8] it was -0.543 and -1; in test [10], -1.15 and -1.26; in test [15] it was -1.61 and -1.09; in [16] it was -0.341 and -0.164; with Torsin-1A (Homo sapiens) [17] it was -3.44 and -4.12. Also, the composite z-score with Torsin-1A (Homo sapiens) [18] was -3.15 and -2.91; in [19], -1.98 and -2.58. Moreover, the z-score is 0.674 and 0.368 in [7]; -0.242 (inactive) and -0.42 (inactive) in test [9]; 0.389 (inactive) and 0.124 (inactive) in test [11]; 0.933 (inactive) and 1.26 (inactive) in test [12]; 0.325 (inactive) and 0.471 (inactive) in test [13]; -0.386 (inactive) and -0.514 (inactive) in test [14].
